Results taken from PubChem BioAssay (NCATS).
Results filed as inconclusive are left out. Where a call stands in place of a potency, no number is given. Unmarked numbers belong to inactive results. The source made the active and inactive calls. Calls come from the whole dose curve; as a rule, active = well fitted curve in the direction sought with a large enough effect; inconclusive = small, poorly fitted or top-dose-only effect, or another doubt; inactive = no such curve, though single readings can be large; an effect the other way counts as inactive or inconclusive. *1 amine or outer side, *2 acyl side, *3 side chain or, on linkers, in order; H or OH if unused. Where a SMILES comes first, the peptide text is derived from it. Bridges are numbered along the chain shown (N, C = ends). [ ]: non-standard residue; d: D form. The star is where a group is joined. ξ: configuration not given here. ξhTyr(3S-OH,4S-OH,3'-OSO3H) = NC(C(=O)O)[C@H](O)[C@@H](O)c1ccc(O)c(OS(=O)(=O)O)c1; Orn(4R-OH,5R-OH) = O=C([C@H](C[C@@H](O)[C@@H](O)N[*:3])N[*:1])[*:2]; X2 = CCCCCOc1ccc(-c2cc(-c3ccc(C(=O)*)cc3)no2)cc1; X3 = C[C@H]1CN([*:1])C(C(=O)[*:2])[C@H]1O; ξGln(3R-OH) = NC(=O)C[C@@H](O)C(N)C(=O)O; ξPro(4R-OH) = O=C(O)C1C[C@@H](O)CN1; ξThr(3R) = C[C@@H](O)C(N)C(=O)O

What was measured:
[1] = P-glycoprotein substrates identified in KB-3-1 adenocarcinoma cell line, qHTS therapeutic library screen (AID 1346986); note: nearly all actives have a fitted effect of over 60% in size
Summary of the method: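 Dose-response cytotoxicity, KB-3-1 vs P-gp-high KB-8-5-11, no colchicine in assay medium. Read: CellTiter-Glo at 72 h.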

[2] = P-glycoprotein substrates identified in KB-8-5-11 adenocarcinoma cell line, qHTS therapeutic library screen (AID 1346987); note: nearly all actives have a fitted effect of over 65% in size; for activity change, negative = cytotoxicity: series mostly up to about 44 µM
Summary of the method: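 In this qHTS, P-gp-rich KB-8-5-11 cells received library compounds across a concentration range. Viability was quantified by luminescence after 72 h at 37 degree C.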

## Cc1occc(=O)c1O[C@@H]1O[C@H](COC(=O)CC(C)(O)CC(=O)O)[C@@H](O)[C@H](O)[C@H]1O (some centres not stated)
[1]
  Potency: inactive
[2]
  Potency: inactive

## Cc1cc(C(=O)N2Cc3cnn(C)c3Nc3ccccc32)ccc1CNC(=O)N1CCN(Cc2cc(O)cc(O)c2)CC1
[1]
  Potency: inactive
[2]
  Potency: inactive

## C/C=C1/[C@H](O[C@@H]2O[C@H](CO)[C@@H](O)[C@H](O)[C@H]2O)OC=C2C(=O)O[C@@H]3C[C@@H](C(C)CO)[C@H](COC(=O)C[C@H]21)[C@H]3C (some centres not stated)
[1]
  Potency: inactive
[2]
  Potency: inactive

## C=C1C[C@H](O)[C@@H](O)[C@@]2(C)C1[C@@H](O)[C@H]1OC(=O)C3[C@@H](C)[C@@H](O)[C@H](O)C2[C@]31C (some centres not stated)
[1]
  Potency: inactive
[2]
  Potency: inactive

## CC(C)C1CCC(C(=O)N[C@@H](Cc2ccccc2)C(=O)O)CC1 (some centres not stated)
[1]
  Potency: inactive
[2]
  Potency: inactive

## COc1ccc(OC)c(C2C(C#N)=C(N)Oc3n[nH]c(-c4ccc5ccccc5c4)c32)c1 (configuration not stated)
[1]
  Potency: inactive
[2]
  Potency: inactive

## CC(=O)OC/C(=C/C(=O)O)CC[C@@H]1C(CO)=CC[C@@H]2C(C)(C)CCC[C@@]12C
[1]
  Potency: inactive
[2]
  Potency: inactive

## CCCCCOc1ccc(-c2cc(-c3ccc(C(=O)N[C@H]4C[C@@H](O)[C@@H](O)NC(=O)C5[C@@H](O)[C@@H](C)CN5C(=O)C([C@H](O)CC(N)=O)NC(=O)C([C@H](O)[C@@H](O)c5ccc(O)c(OS(=O)(=O)O)c5)NC(=O)C5C[C@@H](O)CN5C(=O)C([C@@H](C)O)NC4=O)cc3)no2)cc1 (stereo partly drawn) (X2-[Orn(4R-OH,5R-OH)][ξThr(3R)][ξPro(4R-OH)][ξhTyr(3S-OH,4S-OH,3'-OSO3H)][ξGln(3R-OH)][X3]; lactam 1-C)
[1]
  Potency: inactive
[2]
  Potency: inactive

## CC(C)=CCC[C@@](C)(O)[C@H]1CC[C@]2(C)[C@@H]1[C@H](O)CC1[C@@]3(C)CC[C@H](O[C@@H]4O[C@H](CO)[C@@H](O)[C@H](O)[C@H]4O[C@@H]4O[C@H](CO)[C@@H](O)[C@H](O)[C@H]4O)C(C)(C)[C@@H]3CC[C@]12C (some centres not stated)
[1]
  Potency: inactive
[2]
  Potency: inactive

## C=C1CC23CC1CCC2C12OC(=O)C(C)(C(O)C(O)C1O)C2C3C(=O)O (configuration not stated)
[1]
  Potency: inactive
[2]
  Potency: inactive

## C=C[C@@]1(C)CCC2=C([C@H]1OC(C)=O)[C@H](OC(C)=O)CC1[C@](C)(C(=O)OC)CC[C@H](OC(C)=O)[C@]21C (some centres not stated)
[1]
  Potency: inactive
[2]
  Potency: inactive

## CC1(CO)CC(O)C2(C)CCC3(C)C(=CCC4C5(C=O)CCC(OC6OC(C(=O)O)C(O)C(O)C6OC6OC(C(=O)O)C(O)C(O)C6O)C(C)(C)C5CCC43C)C2C1 (configuration not stated)
[1]
  outcome: inactive [at 9.29 µM]
[2]
  outcome: inactive [at 9.29 µM]

## C/C=C(/C)C(=O)O[C@@H]1C[C@@H](OC(=O)/C(C)=C\C)[C@@]2(C)C3C(=O)C=C(C)C2C3C1(C)C
[1]
  Potency: inactive
[2]
  Potency: inactive

## Nc1ncnc2c1c(COc1cccc(Cl)c1)nn2C1CCOCC1
[1]
  Potency: inactive

## CCCc1[nH]nc2c1C(c1cc(Cl)cc(Cl)c1O)C(C#N)=C(N)O2 (configuration not stated)
[1]
  Potency: inactive

## CCCC1=CC2=C(CO1)C(=O)C(C)(O)C(OC(=O)c1c(C)cc(OC)cc1O)C2 (configuration not stated)
[1]
  Potency: inactive
[2]
  Potency: inactive

## C[C@H]1[C@H](C)CC[C@]2(C(=O)OC3OC(CO)C(O)C(O)C3O)CC[C@]3(C(=O)O)C(=CCC4[C@@]5(C)CC[C@H](O[C@@H]6O[C@@H](C)[C@H](OC7OC(CO)C(O)C(O)C7O)[C@@H](O)[C@H]6O)C(C)(C)C5CC[C@]43C)[C@H]12 (some centres not stated)
[1]
  outcome: inactive [at 9.29 µM]
[2]
  activity change, negative = cytotoxicity: -1.84% [at 9.29 µM]

## C=C1[C@H](OC(C)=O)[C@H]2[C@@H](OC(C)=O)C(C)C[C@]2(OC(C)=O)C(=O)[C@H](C)/C=C/C(C)(C)C(=O)[C@H](OC(=O)C(C)C)[C@H]1OC(C)=O (some centres not stated)
[1]
  Potency: inactive
[2]
  Potency: inactive

## C/C=C/C=C/C=C/C(=O)O[C@@H]1C=C(CO)[C@](O)(CO)[C@@]2(C)CCCC(C)(C)[C@H]12
[1]
  Potency: inactive
[2]
  Potency: inactive

## C=C1CC23CC(=O)C4C(CO)(CO)CCCC4(C)C2CCC1C3 (configuration not stated)
[1]
  Potency: inactive
[2]
  Potency: inactive

## CC1OC(OC2CCC3(C)C(CCC4(C)C3C=CC35OCC6(CCC(C)(C)CC63)CCC45C)C2(C)CO)C(OC2OC(CO)C(O)C(O)C2O)C(O)C1OC1OC(CO)C(O)C(O)C1O (configuration not stated)
[1]
  outcome: inactive [at 9.29 µM]
[2]
  activity change, negative = cytotoxicity: 2.86% [at 9.29 µM]

## COc1cc(/C=C/C(=O)O[C@@H]2C[C@](O)(C(=O)O)C[C@@H](O)[C@H]2O)ccc1O
[1]
  Potency: inactive
[2]
  Potency: inactive
